Experimental data taken from ChEMBL document CHEMBL3988442, “University of Dundee, Small-Polar-MMV Screening Library” (2021).
Among all 48,000 compounds or so, about 13,000 (27%) showed an effect of 50% or more. This is one part of the list.

The compounds below were run on Wolbachia pipientis (assay: Anti-Wolbachia Cell-Based Screen). Settings: 5 µM.
Format: functional
Set-up: scale not given: in the data most compounds retested in dose-response had high values

Compound	Percent Effect
Cc1cc(C(=O)NCC(O)c2ccc(Cl)s2)c(C)o1 (stereo unspecified)	-36.26%
CN(C)CCN1Cc2ncn(C)c2C(COCC(=O)N(C)C)C1 (stereo unspecified)	87.7%
Cc1ccccc1N1CCN(C(=O)c2cscn2)C(C)C1 (stereo unspecified)	6.365%
Cc1ccoc1C(=O)N1CC[C@H]2[C@@H]1CCC(=O)N2c1cccnc1.O=C(O)C(F)(F)F	-7.796%
Cc1ccc(C)c(CC(=O)NC2CCCS(=O)(=O)C2)c1 (stereo unspecified)	-8.397%
Cc1ccccc1CN(Cc1ccc(S(C)(=O)=O)cc1)CC(C)C	34.24%
Cc1noc(C)c1CN1CCc2ncnc(-c3ccoc3)c2CC1.O=C(O)C(F)(F)F	108.1%
CC(C)c1ncc(CN2C[C@@H](CN3CCC(O)CC3)[C@@H](CO)C2)cn1	-17.14%
Cc1cnn(C2CCCN(C(=O)c3cn4cccnc4n3)C2)c1 (stereo unspecified)	-8.081%
Cc1cnc(N2CCCn3c(nnc3Cn3cccn3)C2)nc1	-6.744%
CN(Cc1ccc(Cl)cc1)C(=O)Nc1cnn(CC(N)=O)c1	3.306%
CCn1nc(C)c(C(=O)N2C[C@@H](CN(C)C)[C@@H](CO)C2)c1C	106.8%
CNC(=O)[C@H]1CCS(=O)(=O)[C@@H]2CN(Cc3ccc(OC)cc3)C[C@H]12	0.06663%
Cc1noc(C2CCN(C(=O)c3c(C)noc3C)CC2)n1	-1.195%
O=C(NCc1ccccc1Cn1ccnc1)N1CCOCC1	-11.31%
O=C(NCCc1ccc(F)cc1)C1CN(C(=O)Cn2cncn2)C1	163.3%
CC(C)(C)NC(=O)N1CCC(Oc2ccc(C(F)(F)F)cn2)CC1	116.4%
O=C(CCn1cncn1)NCCOc1cccc(Cl)c1	114.1%
CNS(=O)(=O)Cc1ccc(CNC(=O)Nc2cn[nH]c2)cc1	-4.432%
COc1ccccc1C(=O)NS(=O)(=O)c1cccc(C#N)c1	106.4%
CN(C)c1ccc2c(c1)CN(C(=O)c1cnccn1)C2c1cnco1 (stereo unspecified)	6.67%
CNc1nccc(-c2cnc3sc(C)c(C)n3c2=O)n1	88.7%

Compound	Percent Effect
CN(CC1(CO)CCCC1)c1nc2c(c(=O)[nH]1)Cc1ccccc1OC2	6.752%
CC(C)(C#N)C(=O)Nc1nccn1Cc1ccc(Br)cc1	-2.576%
CCCOc1cc(Cl)c(CN2CCNC(C(=O)NC3CC3)C2)cc1OC (stereo unspecified)	-0.8522%
CCC(CO)NC(=O)Nc1cc(F)ccc1SCC(F)F (stereo unspecified)	1.4%
CCc1nc(Cn2ccnc2-c2nccn2C)no1	0.7793%
Cc1nc(-c2ccc(C(=O)O)cc2)cc(C2CCN(C(C)C)C2)n1 (stereo unspecified)	-2.545%
O=C(NC1CC1)C1CCc2nnc(-c3cccnc3)n21 (stereo unspecified)	102.7%
COc1ccc(CN2Cc3cnn(C)c3C(COCC3CC3)C2)cc1 (stereo unspecified)	13.17%
CCN1CCNC(=O)C12CCN(S(=O)(=O)c1ccc(F)cc1)CC2	-6%
Cc1nonc1CC(=O)N1C[C@@H]2CC[C@H](C1)N(Cc1ccccc1)C2=O	-22.99%
COc1ccc(CC(=O)NCCCc2nnc3nc(C)cc(C)n23)cc1	140.8%
CCC(C)C(=O)NCc1cccc(OCCN(C)C2CCOCC2)c1 (stereo unspecified)	6.512%
CN(C)C(=O)CN1C[C@@H]2CC[C@H](C1)N(Cc1ccc(Cl)cc1Cl)C2	-35.05%
Nc1nc(NCCO)cc(N2CCc3c([nH]c4ccccc34)C2)n1	98.87%
NC(=O)C(NC(=O)c1cc(Cl)c[nH]1)c1ccccc1 (stereo unspecified)	10.72%
c1ccc2oc(CCCN3CCCC(Cn4cncn4)C3)nc2c1 (stereo unspecified)	99.07%
Cc1nn(C)c(N(C)C)c1CNCC(O)COc1ccccc1.Cl (stereo unspecified)	-3.331%
COc1ccc(C(=O)N2CCC3(CC2)c2ccccc2[C@@H](N)[C@@H]3O)cc1	-1.286%
CNC(=O)c1cccc(NC(=O)NC(C)CCc2cccn2C)c1C (stereo unspecified)	-20.84%
O=S(=O)(c1ccccc1Cl)N1CCc2nc(C3CCNCC3)ncc2C1	-5.628%
CCCS(=O)(=O)N1CCC(NC(=O)c2cc(C)c(CC)s2)CC1	4.17%
CCc1cc(O)nc(C2CCCN(Cc3ccncc3)C2)n1 (stereo unspecified)	119.5%

Compound	Percent Effect
Cc1cnn(CC2CCCN2Cc2nnc(-c3ccccc3)o2)c1 (stereo unspecified)	97.7%
NC(=O)COc1ccc(CN2CCC3(CC2)[C@H](O)C[C@@H]3O)cc1Cl	17.24%
CCCN(CC)C(=O)c1cc(Cn2c(C)nc3ccccc32)[nH]n1	146%
CC(C)c1cc(NC(=O)CN2CCc3nn(C)c(=O)cc3C2)on1	-16.14%
COCc1ncn2c1CN(C(=O)C1CC=CC1)CC2	-12.78%
Cn1ccnc1CN1CCC2(CC1)CN(Cc1ccccc1)C(=O)CO2.O=C(O)C(F)(F)F	-7.87%
Cc1nc(CNCc2cccnc2Oc2ccc(C)c(F)c2F)c[nH]1	-6.11%
Cc1cncc(C(=O)N2CCNCC2C(=O)Nc2ccc(C)nc2)c1 (stereo unspecified)	4.535%
Cc1nc(N)cc(C2CN(C(=O)c3ccn(C)n3)CCO2)n1 (stereo unspecified)	-11.99%
Cc1ccc(O)c(C(=O)NCCS(=O)(=O)Cc2ccccc2)c1	0.3485%
CCOC(C)C(=O)Nc1ccc(Sc2nncn2C)c(Cl)c1 (stereo unspecified)	-6.719%
Cc1ccccc1CSc1nc(N)cc(N2CCCC(C(N)=O)C2)n1 (stereo unspecified)	-15%
Cn1cc(C(=O)N2CCCCC2CCc2ccccc2)cn1 (stereo unspecified)	-0.576%
CCCNC(=O)CSc1nnc2[nH]c(=O)c3c(n12)CCCC3	1.807%
Cc1ccc(CN2CC[C@H]3CO[C@H](CN4CCN(C)CC4)[C@H]3C2)o1.O=C(O)C(F)(F)F.O=C(O)C(F)(F)F.O=C(O)C(F)(F)F	-46.51%
COc1cccc2c1OCC(CNC(=O)CCCN1CCOCC1)C2 (stereo unspecified)	2.111%
CN(C)C(=O)C1(C)CN(Cc2cn(C)c3ccc(F)cc23)CCO1 (stereo unspecified)	142.1%
CCN(CC)C(=O)CNS(=O)(=O)c1cc(Br)ccc1F	7.808%
O=C(CCC1CCCC1)N1CCC(O)(C(F)(F)F)C1 (stereo unspecified)	-0.53%
Cc1cc2c(cc1C)C(NC1CC1)CCCO2 (stereo unspecified)	-4.167%
CCc1noc(C)c1-c1nc(Cc2cccs2)nn1C1CCN(C)CC1	-27.77%
CS(=O)(=O)N1CCCC12CCN(Cc1ccoc1)CC2	99.65%

Compound	Percent Effect
CN(C)c1nccc(N(C)C2CCCCC2)n1	-7.043%
COc1cccc([C@H]2CN(C(=O)c3cc(C)on3)C[C@@H]2N)c1	-12.5%
O=C(Nc1ccc(F)cc1)N(CCC(F)(F)F)C[C@H](O)CO	-0.3648%
Cc1nn(C)c2c(N3CCN(C(=O)NC4CCCCC4)CC3)ncnc12	8.343%
O=C(NCC1CC(=O)N(CCc2ccccc2)C1)c1c(F)cccc1F (stereo unspecified)	-5.982%
Cc1cc(C)c(OCC(=O)NS(=O)(=O)c2c(C)noc2C)c(C)c1	0.8796%
COc1cc(CN2CC(=O)N(c3ccc(C)cc3)CC2C)cc(OC)c1 (stereo unspecified)	-3.228%
O=C(c1ccc[nH]1)N1CCOCC2(C1)CN(c1ccccc1)C(=O)CO2 (stereo unspecified)	99.07%
CCS(=O)(=O)c1ncc(CN(C)Cc2ccccn2)n1CCOC	-6.84%
O=C(C1CCCC1)N1CCCC(c2nc(O)cc(-c3ccncc3)n2)C1 (stereo unspecified)	85.76%
COc1ccc(CN2CCO[C@H]3[C@H](Oc4ccccn4)CC[C@@H]32)cc1.O=C(O)C(F)(F)F.O=C(O)C(F)(F)F	-1.108%
Cc1ccc(CN2C[C@H]3CN(CC4CCN(C)CC4)C(=O)[C@H]3C2)s1	-10.19%
O=C(Cc1cccc(F)c1F)NS(=O)(=O)c1cncc(Cl)c1	-8.127%
CCN(C)C(=O)C1(c2ccc(F)cc2F)CCC1	-1.611%
Cc1ncsc1CCN1CCN(C(=O)c2ccc(=O)[nH]c2)CC1	12.93%
Cc1ccc(CN2CCCC2(C(N)=O)c2cnccn2)c(C)c1 (stereo unspecified)	148.6%
CCn1c(CN(C)C(=O)c2ccc(OC)nc2)nc2ccccc21	-6.401%
O=C(O)C1(Oc2cccc(F)c2)CCN(C2CCOCC2)CC1	114%
Cc1ccc(OCCC(=O)NC(C)c2ccncc2)cc1 (stereo unspecified)	-14.45%
Cc1cc(CN2Cc3ccccc3CC2c2nnc(C)o2)on1 (stereo unspecified)	1.784%
COCc1cc(O)nc(C2CCCN(Cc3cccc(Cl)c3Cl)C2)n1 (stereo unspecified)	101.5%
CCN(CCO)C(=O)c1cc(Cn2c(C)nc3ccccc32)[nH]n1	148%

Compound	Percent Effect
COc1cc(C)cc(OC)c1C(C(=O)O)N(C)Cc1c(C)nn(C)c1C (stereo unspecified)	77.2%
Cc1noc(CN2CCN(Cc3cccs3)CC2)n1	0.5359%
Cc1cnn(CCNCc2c(C)nn(Cc3ccccc3)c2C)c1	-5.977%
COc1ccccc1C1(CNc2nnc(C)c(C)c2C#N)CCOCC1	0.2404%
Cc1nc(N2CCN(C)CC2)ncc1C(=O)N1CCC(O)(CO)CC1	-3.993%
Cc1cc(C)n(C2CCCN(C(=O)c3cc(C4CC4)on3)C2)n1 (stereo unspecified)	8.092%
Cc1ccc(CN2Cc3nnn(C)c3C(COCc3ccccn3)C2)s1.O=C(O)C(F)(F)F.O=C(O)C(F)(F)F (stereo unspecified)	95.33%
CC1COCCN1C(=O)c1ccc(=O)n(Cc2ccccc2)n1 (stereo unspecified)	-2.389%
CSc1ccc(CNC(c2ccccc2)c2nccn2C)cc1 (stereo unspecified)	-1.677%
Cn1nc(C(=O)NCc2cccc(Cn3ccnc3)c2)ccc1=O	-21.54%
CCOCC1CN(C(=O)c2ccoc2)Cc2nn(C)cc21 (stereo unspecified)	-3.903%
N#Cc1ccc(-c2nnc(CSCCN3CCOCC3)o2)cc1	-12.22%
Cc1[nH]ccc1C(=O)N[C@H]1CN(S(C)(=O)=O)C[C@@H]1C1CC1	3.151%
O=C(NCCCNCC1CNc2ccnn2C1)c1ccccc1 (stereo unspecified)	-22.14%
CN(Cc1cccc(C(=O)Nc2ccnn2C)c1)CC1(C)COC1	30.85%
Cc1nc(CN2C(=O)C[C@@H]3[C@@H]2CCN3Cc2cnn(C)c2)cs1	96.83%
O=C(CN1CCCC1=O)NCc1cccnc1Oc1ccc(F)c(F)c1	-46.82%
Fc1cccc(C(NCc2ncc[nH]2)c2ccccc2)c1 (stereo unspecified)	-7.792%
